The text below walks through data of the supplement of paper PMC13380429.

For test [1], the system named is Vero E6 infected with SARS-CoV-2. Kind of test: morphology score (similarity to uninfected cells); higher = more like uninfected cells. The following applies: 24 h.
Test [2] shares this test system. The test can be described thus: SARS-CoV-2 infection rate relative to infected DMSO; higher = more infection, active = 60 or less. The following applies: 24 h.

In test [1], `Cn1c(=O)c2c(ncn2CC(O)CO)n(C)c1=O` (stereo not given) [dyphylline] (10 µM) returned a morphology score of 0.0342. Also, the SARS-CoV-2 infection rate in test [2] was 96% (inactive).

Take `C1CCC(NC2CCCCC2)CC1` [dicyclohexylamine] (10 µM): the morphology score in test [1] is -0.191. The SARS-CoV-2 infection rate in test [2] was 114% (inactive).

`C#CCN(C)[C@H](C)Cc1ccccc1` [selegiline] (10 µM) returned a morphology score in test [1] of 0.0406. The SARS-CoV-2 infection rate in test [2] was 105% (inactive).

Consider `NC(=O)C(c1ccccc1)(c1ccc(F)cc1)c1ccc(F)cc1` [senicapoc] (10 µM), for which the morphology score in test [1] is -0.127. In test [2], the SARS-CoV-2 infection rate was 114% (inactive).

As to `C[C@@H](O)[C@H]1C(=O)N2C(C(=O)O)=C(SCCNC=N)C[C@H]12` [imipenem] (10 µM), in test [1], the morphology score was -0.161. The SARS-CoV-2 infection rate in test [2] is 114% (inactive).

`C=C(CC)C(=O)c1ccc(OCC(=O)O)c(Cl)c1Cl` [etacrynic-acid] (10 µM): the morphology score in test [1] was -0.0164. Moreover, the SARS-CoV-2 infection rate in test [2] was 98.5% (inactive).

As for `C[C@H](N)C(=O)N[C@@H](CCC(N)=O)C(=O)O` [dipeptamin] (10 µM), in test [1], the morphology score amounted to 0.00346. Further, the SARS-CoV-2 infection rate in test [2] is 102% (inactive).

`CCCC(C)(COC(N)=O)COC(=O)NC(C)C` (stereo not given) (10 µM): the morphology score in test [1] is -0.33. Further, the SARS-CoV-2 infection rate in test [2] was 116% (inactive).

In test [1], `CC(=O)SC[C@@H](Cc1ccccc1)C(=O)NCC(=O)OCc1ccccc1` (racemic) [racecadotril] (10 µM) gave a morphology score of 0.0461. For the same compound, the SARS-CoV-2 infection rate in test [2] is 110% (inactive).

Compound `O=C(O)c1cccnc1Nc1cccc(C(F)(F)F)c1` [niflumic-acid] (10 µM) returned a morphology score in test [1] of 0.127. Besides, the SARS-CoV-2 infection rate in test [2] is 104% (inactive).

As to `C[C@]12CCC(=O)C=C1CC[C@@H]1[C@@H]2[C@@H](O)C[C@@]2(C)[C@H]1CC[C@]2(O)C(=O)CO` [hydrocortisone] (10 µM), in test [1], the morphology score was -0.144. Also, in test [2], the SARS-CoV-2 infection rate was 122% (inactive).

`CC[N+](C)(CC)CC(=O)Nc1c(C)cccc1C` [N-methyllidocaine-iodide] (10 µM) had a morphology score in test [1] of 0.0478. The SARS-CoV-2 infection rate in test [2] is 100% (inactive).

On to `Cc1ccc2nc(NCCN)c3ncc(C)n3c2c1` (0.833333 µM), for which the morphology score in test [1] is -0.353. In addition, in test [2], the SARS-CoV-2 infection rate was 116% (inactive).

In the case of `CCCCCCCCCCCCCCC[C@@H](O)[C@@H](N)CO` [safingol] (10 µM), the morphology score in test [1] is -0.197. For the same compound, the SARS-CoV-2 infection rate in test [2] was 117% (inactive).

`O=C(O)Cc1ccc(OCCNC[C@H](O)c2ccccc2)cc1` (10 µM): the morphology score in test [1] was -0.102. Besides, the SARS-CoV-2 infection rate in test [2] was 106% (inactive).

For `Cn1c2c(c3ccccc31)CCNCC2` (10 µM), the morphology score in test [1] came out at 0.0193. In addition, the SARS-CoV-2 infection rate in test [2] was 103% (inactive).

Take `CCOC(=O)Nc1ccc2c(c1)N(C(=O)CCN1CCOCC1)c1ccccc1S2` [moracizine] (10 µM): the morphology score in test [1] was found to be 0.154. Also, the SARS-CoV-2 infection rate in test [2] was 112% (inactive).

In turn, `CC[C@H](C)[C@@H]1NC(=O)[C@H](Cc2ccc(OC)cc2)NC(=O)CCCSC[C@@H](C(=O)N2CCC[C@H]2C(=O)N[C@@H](CC(C)C)C(=O)NCC(N)=O)NC(=O)[C@H](CC(N)=O)NC(=O)[C@H](CCC(N)=O)NC1=O` [carbetocin] (10 µM) came in with a morphology score in test [1] of 0.123. In addition, the SARS-CoV-2 infection rate in test [2] is 118% (inactive).

Regarding `O=C(O)c1ccc2[nH]cc(CCCCN3CC=C(c4ccccc4)CC3)c2c1` [carmoxirole] (10 µM), in test [1], the morphology score came to 0.0618. Also, the SARS-CoV-2 infection rate in test [2] was 96.5% (inactive).

In test [1], `Cc1nn(C)c2c1C(c1ccc(C(F)(F)F)cc1)C(C#N)=C(N)O2` (stereo not given) (10 µM) had a morphology score of 0.0472. The SARS-CoV-2 infection rate in test [2] was 98% (inactive).

As to `COc1cc2c(c(OC)c1OC)-c1c(cc3c(c1OC)OCO3)C[C@H](C)[C@@](C)(O)C2` [schisandrol-B] (10 µM), the morphology score in test [1] is -0.0659. Also, in test [2], the SARS-CoV-2 infection rate is 106% (inactive).

On to `Cc1c(C(=O)NN2CCCCC2)nn(-c2ccc(Cl)cc2Cl)c1-c1ccc(Cl)cc1` [rimonabant] (10 µM), for which the morphology score in test [1] worked out at 0.17. In addition, the SARS-CoV-2 infection rate in test [2] was 110% (inactive).

Take `CCCN1CCCC(c2cccc(O)c2)C1` (stereo in doubt) [preclamol] (10 µM): in test [1], the morphology score is -0.1. The SARS-CoV-2 infection rate in test [2] was 114% (inactive).

In test [1], `CC(C)(C)NC(=O)[C@@H]1C[C@@H]2CCCC[C@@H]2CN1C[C@@H](O)[C@H](Cc1ccccc1)NC(=O)[C@H](CC(N)=O)NC(=O)c1ccc2ccccc2n1` [saquinavir] (10 µM) returned a morphology score of 0.0775. The SARS-CoV-2 infection rate in test [2] was 106% (inactive).

In test [1], `Nc1nc(OCC2CCCCC2)c2nc[nH]c2n1` (10 µM) returned a morphology score of 0.0911. Besides, the SARS-CoV-2 infection rate in test [2] was 90.5% (inactive).

For `Cc1ccc(NC2=CC(=O)c3sc(C)nc3C2=O)cc1` [ryuvidine] (0.833333 µM), the morphology score in test [1] came to 0.165. For the same compound, the SARS-CoV-2 infection rate in test [2] was 104% (inactive).

As to `O=C(CN1C2=NCCN2c2ccccc21)c1ccc(-c2ccccc2)cc1` (10 µM), the morphology score in test [1] stood at 0.646. Further, the SARS-CoV-2 infection rate in test [2] was 35% (active).

In the case of `N=C(N)NC(=O)c1cnn(-c2cccc3ncccc23)c1C1CC1` [zoniporide] (10 µM), the morphology score in test [1] is 0.127. Also, the SARS-CoV-2 infection rate in test [2] is 115% (inactive).

`COc1ccccc1C(=O)Nc1cc2c(cc1N1CCCC1)n(C)c(=O)n2C` (10 µM): in test [1], the morphology score was 0.0131. In addition, the SARS-CoV-2 infection rate in test [2] was 93.5% (inactive).

In turn, `CCN(CC)CCOCCOC(=O)C(CC)(CC)c1ccccc1` [oxelaidin] (10 µM) displayed a morphology score in test [1] of 0.423. In test [2], the SARS-CoV-2 infection rate was 73.5% (inactive).
